Compound activity as filed in PubChem.
The list is not random: actives were taken first. Their share in the collection is about 12%.
JMJD2A Tudor inh: blocks the human JMJD2A Tudor domain; O75164; AlphaScreen JMJD2A-Tudor / H3K4me3 peptide binding; Potency, µM (titrated, usually from 114 µM), without a hit: at the top dose activity change, negative = inhibition, most hits filed as inhibitors; 390,000 compounds, 4.4% hits; note: % is set by controls: 0 for no effect and ±100 for the full control effect; nearly all actives have a fitted effect of over 50% in size
Sfp inh: blocks B. subtilis Sfp PPTase activity; Biochemical Sfp PPTase activity, qHTS; Q9F4F7; Potency, µM, inactives show largest response in the series, negative = inhibition, actives largely listed as inhibitors; 310,000 compounds, 3.5% hits;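 note: the enzyme is Sfp with the accession as filed and its product quenches rhodamine fluorescence; 0% = enzyme reaction without inhibitor and -100% = no enzyme wells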
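With Hepes-Na pH 7.6 buffer containing 10 mM MgCl2, Sfp (15 nM) modified BHQ-2-YbbR (12.5 uM) using rhodamine-CoA (5 uM). Two reads 30 minutes apart at 525/598 nm yielded each well's rate.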
BAZ2B inh: blocks human BAZ2B | Potency, µM (doses to about 114 µM), without a hit: top-dose activity change, negative = inhibition, hits mostly inhibitors | AID 504333 | Q9UIF8 | 360,000 compounds, 4.4% hits | AlphaScreen BAZ2B-H3K14Ac peptide displacement; note: % is set by controls: 0 for no effect and ±100 for the full control effect; nearly all actives have a fitted effect of over 60% in size
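Inhibition is scored as reduced AlphaScreen emission. The BAZ2B/b-H3(5-23)K14Ac complex (50 nM each) in PBS pH 7.4, 0.01% Tween-20 meets compound (up to 110 uM) for 30 min at RT before bead addition.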
HP1b chromo inh: HP1-beta chromodomain-methylated histone interaction inhibition | P83916 | AlphaScreen HP1-beta / biotin-H3K9me3 peptide binding | Potency, µM (titrated, usually from 114 µM), inactives show at the highest dose activity change, negative = inhibition, hits mostly inhibitors | 390,000 compounds, 0.56% hits | AID 540317; note: nearly all actives have a fitted effect of over 70% in size
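HP1-beta protein (50 nM final) preincubated 30 min at room temperature with biotinylated H3(1-18)K9me3 peptide (50 nM) in PBS pH 7.4, 0.01% Tween-20, then compound added for 30 min. AlphaScreen streptavidin donor/nickel chelate acceptor beads (10 ug/mL final), 30 min dark, luminescence read.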
G9a inh: G9a (human) methyltransferase inhibition; Q96KQ7; G9a H3K9 monomethylation, AlphaScreen, 2 h; Potency, µM (titrated, usually from 102 µM), without a hit: at the top dose activity, negative = inhibition, actives largely listed as inhibitors; 350,000 compounds, 8.8% hits; note: % is set by controls: 0 for no effect and ±100 for the full control effect; nearly all actives have a fitted effect of over 75% in size
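Readings reflect AlphaScreen signal from monomethyl-H3K9 antibody detection. HMT at 20 nM; substrate b-H3K9 500 nM; cofactor SAM 20 uM; 2 h RT reaction; compounds tested as titrations in qHTS with 15 min preincubation.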
Numbers without * were called inactive; ? = inconclusive; nt = not tested or not shown; [ ] = another dose, or the depositor's remark. Calls come from the whole dose curve; as a rule, active = well fitted curve in the direction sought with a large enough effect; inconclusive = small, poorly fitted or top-dose-only effect, or another doubt; inactive = no such curve, though single readings can be large; an effect the other way counts as inactive or inconclusive. Potency is the fitted concentration of half-maximal effect.

SMILES	JMJD2A Tudor inh	Sfp inh	BAZ2B inh	HP1b chromo inh	G9a inh
CCOC(=O)c1sc(NC(=O)C2c3ccccc3Oc3ccccc32)c(C#N)c1C	-11%	nt	-1%	-14%	2.2µM*
COc1ccc(C(=O)NC(=S)Nc2ccc(CN3CCOCC3)cc2)cc1Br	?	1%	?	-10%	45µM*
CCOC(=O)C1=CN(CC)S(=O)(=O)NC1c1ccc(F)c(Cl)c1 (centres undefined)	-11%	nt	nt	31%	nt
CCOC(=O)CSC1=C(C#N)C(c2ccccc2OCC)C(C#N)C(=O)N1 (centres undefined)	-25%	?	-25%	19%	?
CC1CCCC/C1=N\NC(=S)NCCc1ccccc1 (centres undefined)	?	12%	?	-3%	?
CCOc1ccc(N/C(=C(/C(Cl)=C(Cl)Cl)[N+](=O)[O-])n2cncn2)cc1	nt	-29%	8.9µM*	nt	25µM*
CCCCNC(=O)COC(=O)c1c2c(nc3ccccc13)/C(=C/c1cccs1)CC2	-2%	?	0%	131%	30%[59 µM]
COc1ccc(-c2csc(N(CCCN(C)C)C(=O)c3ccc(Br)cc3)n2)cc1	-31%	35µM*	45µM*	-14%	9%[0.501 µM]
CN1C(=S)SC(C)(NO)C1(C)C (centres undefined)	22µM*	56µM*	?	?	?
COC(=O)N/N=C\c1cccc(OC(=O)c2cccs2)c1	-13%	6%	-12%	35%	15%[59 µM]
CC(C)(C)C(=O)COC(=O)C1CC(=O)N(c2ccccc2)C1 (centres undefined)	-5%	3%	-4%	35%	nt
COc1cc(S(=O)(=O)Nc2ccc(C(=O)NCC(=O)O)cc2)ccc1NC(C)=O	3%	-12%	-13%	29%	50µM*
CC(=O)Nc1ccc(S(=O)(=O)NNC(=O)COc2cccc(C)c2)cc1	50µM*	79µM*	5%[57.1 µM]	-21%	6.3µM*
CC(C)=CCCC1(C)C=Cc2c(c(C)cc3c2[nH]c2cc(O)ccc23)O1 (centres undefined)	45µM*	32%	45µM*	-40%	?
O=C(Nc1ccc(F)cc1)Nc1csc2ccccc12	-10%	?	0%	29%	?
Cc1cc(NC(=O)CSc2ccc3nnc(CCNS(=O)(=O)c4ccccc4)n3n2)no1	-16%	15%	nt	27%	-38%
O=C(NNS(=O)(=O)c1ccccc1)C1CCN(S(=O)(=O)c2ccc(Cl)cc2)CC1	13%	2%	7%	31%	19%[59 µM]
COC(=O)CC1C(=O)NCCN1C(=O)CSc1nc2ccccc2s1 (centres undefined)	-35%	71µM*	nt	11%	7.1µM*
COc1ccccc1NC(=O)CCN1CCN(C)CC1	-1%	8%	10%	32%	50µM*
Cc1nc(CN(C)c2ncnc3cc(-c4ccc5c(c4)OCO5)ccc23)cs1	89µM*	nt	nt	nt	nt
CC1=C(C#N)C(c2ccccc2)C2=C(N1)c1ccccc1C2=O (centres undefined)	22µM*	9%	32µM*	?	45µM*
O=S(=O)(c1cccc2nsnc12)N1CCN(c2ccccc2F)CC1	50µM*	0%	?	?	nt
CCOc1ccc(C(=O)Nc2ccc(CN3CCOCC3)cc2)cc1Br	?	3%	-36%	-13%	-10%[59 µM]
CCN(CC)c1ccc(NC(=O)C2COc3ccc(OC)cc3C2)c(C)c1 (centres undefined)	-31%	nt	1%	30%[57 µM]	7.9µM*
CCOc1ccc(C2C(C(=O)c3ccc(C)o3)=C(O)C(=O)N2Cc2cccnc2)cc1 (centres undefined)	89µM*	0%	-27%	nt	40µM*
